The values below come from PubChem BioAssay (Tox21).

The structures appear in SMILES notation. Results filed as inconclusive are left out. Calls of active or inactive are those of the source. Unless noted, calls follow the shape of the full dose curve.

Assay [1] in a line: Nuclear factor erythroid 2-related factor 2/antioxidant responsive element (Nrf2/ARE) small molecule agonists: qHTS cell viability counter screen in human keratinocytes (AID 1919968; active = well fitted curve in the direction sought with a large enough effect in the repeat runs; an effect the other way counts as inactive or inconclusive; also: nearly all actives have a fitted effect of over 55% in size). The gist of the method: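 CellTiter-Fluor fluorescence, read 1 h after reagent, gave viability in the same wells as the ARE-luciferase assay. KeratinoSens cells (1,500/well) had 23 h compound exposure at 37 C/5% CO2 following 5 h plating.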
Background: Quantitative high-throughput screening tests each substance at several concentrations.

A short description of assay [2]: Nuclear factor erythroid 2-related factor 2/antioxidant responsive element (Nrf2/ARE) small molecule agonists: luciferase reporter gene qHTS assay in human keratinocytes (AID 1919969). Also: nearly all actives have a fitted effect of over 35% in size. In general terms: A reporter such as luciferase makes a cellular process visible.
The target of assay [3] is Gonadotropin-releasing hormone receptor (Homo sapiens) (UniProt P30968). Kind of assay: Human gonadotropin-releasing hormone receptor (GnRHR) small molecule agonists, calcium flux assay in GnRHR-HEK293 cells (AID 1920063). Also: nearly all actives have a fitted effect of over 35% in size. The gist of the method:
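Agonist mode: compounds at 15 concentrations, in triplicate, went onto calcium dye-loaded GnRHR-HEK293 cells. Intracellular calcium was then followed as 480/540 nm fluorescence at 1 s intervals over 3 min.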

For assay [4], the target named is KiSS-1 receptor (Homo sapiens) (UniProt Q969F8). Nature of the assay: Human kisspeptin (KISS1R) small molecule agonists, calcium flux assay in KISS1R-HEK293 cells (AID 1920064; active = well fitted curve in the direction sought with a large enough effect in the repeat runs; an effect the other way counts as inactive or inconclusive). The gist of the method: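 Agonist mode: intracellular calcium rise tracked at 1 s intervals over 3 min (480/540 nm) immediately after compound addition to dye-loaded KISS1R-HEK293 stable cells. Each compound tested at 15 concentrations in triplicate.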
For orientation: Calcium flux is commonly read through the fluorescence of an indicator in the cells.

Assay [5] is described as follows: G protein-coupled receptor (GPCR) small molecule agonists, calcium flux assay: HEK293 wild type cell line counter screen (AID 1920065). The gist of the method: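 Calcium flux counter screen: compound added in agonist mode at 15 concentrations in triplicate to dye-loaded parental HEK293 cells. Fluorescence (480/540) read kinetically for 3 min; ATP served as positive control.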

Assay [6] in a line: p53 small molecule agonists, cell-based qHTS assay with human liver microsomes: qHTS cell viability counter screen (AID 1963579). Also: nearly all actives have a fitted effect of over 45% in size. The gist of the method: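 Seed p53RE-bla cells at 4,000 per well; incubate 5 h at 37 C; add compound, human liver microsomes and NADPH; incubate 16 h at 37 C; add CellTiter-Glo; after 30 min at room temperature, read luminescence.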
Assay [7] in a line: p53 small molecule agonists, cell-based qHTS assay with rat liver microsomes: qHTS cell viability counter screen (AID 1963580). Also: nearly all actives have a fitted effect of over 45% in size. Put shortly: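 Cytotoxicity counter screen: intracellular ATP measured by CellTiter-Glo luminescence in the same wells as the beta-lactamase reporter read, on HCT-116 p53RE-bla cells exposed 16 h at 37 C to compounds with rat liver microsomes and NADPH, each 0.5 mg/mL final.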

A short description of assay [8]: p53 small molecule agonists, cell-based qHTS assay: qHTS cell viability counter screen (AID 1963581). Also: nearly all actives have a fitted effect of over 45% in size. The gist of the method: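 Counter screen read by CellTiter-Glo luminescence (ATP content, 30 min at room temperature), run in the same wells as the beta-lactamase reporter read. HCT-116 p53RE-bla cells saw compounds for 16 h at 37 C.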
The nature of assay [9]: p53 small molecule agonists, cell-based qHTS assay (AID 1963582; active = well fitted activation curve with a large enough effect in the signal ratio in the repeat runs, not every such curve was filed as active; the % refers to the signal ratio). Put shortly: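 Read-out is beta-lactamase FRET fluorescence after 2 h at room temperature with LiveBLAzer B/G substrate. p53 response element-bla cells were treated 16 h at 37 C with compounds in DMSO, added 5 h after seeding.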
Assay [10] addresses 5-hydroxytryptamine receptor 2A (Homo sapiens) (UniProt P28223). Kind of assay: 5-hydroxytryptamine receptor 2A (HTR2A) small molecule antagonists, cell-based qHTS assay (AID 1963586). Also: nearly all actives have a fitted effect of over 45% in size. Put shortly: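 CHO cells stably expressing human HTR2A were plated for 18 h at 37 C, then loaded with calcium dye for 1 h. Compounds were preincubated 5 min at room temperature before DOI (4 nM solution) was added. Kinetic fluorescence was read for 3 min.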

Assay [11] has the same target. Kind of assay: 5-hydroxytryptamine receptor 2A (HTR2A) small molecule agonists, cell-based qHTS assay (AID 1963587). Also: nearly all actives have a fitted effect of over 30% in size. Put shortly: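 CHO cells stably expressing human HTR2A, plated 18 h, loaded with calcium dye 1 h at 37 C. Agonist mode: compounds added and intracellular calcium fluorescence recorded kinetically for 2 min at 1 sec intervals.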
Assay [12] addresses Muscarinic acetylcholine receptor M1 (Homo sapiens) (UniProt P11229). Kind of assay: Cholinergic receptor muscarinic 1 (CHRM1) small molecule antagonists, cell-based qHTS assay (AID 1963588). Also: nearly all actives have a fitted effect of over 40% in size. The gist of the method:
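Compounds were tested at 15 concentrations in three independent runs. Dye-loaded CHRM1-CHO cells were exposed 5 min at room temperature before stimulation by acetylcholine added at 50nM. Intracellular calcium was read kinetically on FDSS for 3 min.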

Assay [13] shares this target. Kind of assay: Cholinergic receptor muscarinic 1 (CHRM1) small molecule agonists, cell-based qHTS assay (AID 1963589). Also: nearly all actives have a fitted effect of over 35% in size. Put shortly:
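Agonist-mode calcium-flux screen: compounds at 15 concentrations, three independent runs, were pin-transferred onto dye-loaded human CHRM1-CHO cells. Fluorescence was then recorded kinetically every second over minutes.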

A short description of assay [14]: cAMP Responsive Elements (CRE) small molecule agonists, cell-based qHTS assay (AID 1963590). The gist of the method:
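Agonist mode: compound added to CRE-bla HEK 293T cells (2,000/well, 18 h after plating) for 3 h at 37 C/5% CO2. Reporter activity detected via FRET beta-lactamase substrate, 2 h room-temperature loading.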

Assay [15] in a line: cAMP Responsive Elements (CRE) small molecule antagonists, cell-based qHTS assay (AID 1963591; active = well fitted inhibition curve with a large enough effect in the signal ratio in the repeat runs, not every such curve was filed as active; the % refers to the signal ratio). Put shortly:
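Antagonist mode: compounds are added alongside the adenylyl cyclase activator NKH477 (0.25 uM final) to CRE-bla HEK293T cells for 3 h. LiveBLAzer FRET substrate, 2 h at room temperature, reports bla expression.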

The target of assay [16] is Beta-2 adrenergic receptor (Homo sapiens) (UniProt P07550). Nature of the assay: Adrenergic beta2 receptor (ADRB2) small molecule antagonists, cell-based qHTS assay (AID 1963592). Also: series mostly up to about 92 µM; nearly all actives have a fitted effect of over 50% in size. Put shortly:
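Assay format: CHO-ADRB2 cells, 18-20hr seeding at 37C/5% CO2, then compound plus 1nM isoproterenol agonist mix for 0.5hr RT. Homogeneous time-resolved fluorescence cAMP detection after 1hr, expressed as 665/615 nm ratio.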

The target is the same in assay [17]. Nature of the assay: Adrenergic beta2 receptor (ADRB2) small molecule agonists, cell-based qHTS assay (AID 1963593). Also: potency is read from the fitted curve at half-maximal effect.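 As to activation: CHO cells stably overexpressing human ADRB2.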 The gist of the method:
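CHO cells stably over-expressing ADRB2 were plated overnight at 37C, then dosed with compounds plus a stimulation mix containing 100uM IBMX and 25uM Ro-20-1724 for 0.5hr at room temperature. cAMP was measured by HTRF competition, 1hr.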

Assay [18] addresses D(2) dopamine receptor (Homo sapiens) (UniProt P14416). Nature of the assay: Dopamine D2 receptor (DRD2) small molecule agonists, cell-based qHTS assay (AID 1963594). Also: nearly all actives have a fitted effect of over 35% in size. Put shortly: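 HEK293 cells stably expressing human DRD2, pre-treated with PDE inhibitor Ro20-1724 (0.1 mM final) and compound 10 min at room temperature, then stimulated with NKH477 (200nM […]) for 30 min. cAMP read by HTRF (665/620 nm).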

The target is the same in assay [19]. Kind of assay: Dopamine D2 receptor (DRD2) small molecule antagonists, cell-based qHTS assay (AID 1963595; active = well fitted inhibition curve with a large enough effect in the signal ratio in the repeat runs, with a control signal flat; the % refers to the signal ratio). Put shortly:
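HTRF cAMP read-out at 665 and 620 nm emission (340 nm excitation). Antagonist mode: compounds were tested against 12 nM quinpirole in DRD2-HEK293 cells, with 200 nM NKH477 raising cAMP and 0.1 mM Ro20-1724 blocking its breakdown.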

The nature of assay [20]: p53 small molecule agonists, cell-based qHTS assay with rat liver microsomes (AID 1963578). Also: potency is read from the fitted curve at half-maximal effect. Put shortly: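 Fluorescence from a beta-lactamase reporter under a p53 response element was measured after cells had been incubated 16 h at 37 C with test compound and rat liver microsomes plus NADPH (0.5 mg/mL final each).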

5-hydroxytryptamine receptor 2A (Homo sapiens), sequence (P28223 whole entry, looked up): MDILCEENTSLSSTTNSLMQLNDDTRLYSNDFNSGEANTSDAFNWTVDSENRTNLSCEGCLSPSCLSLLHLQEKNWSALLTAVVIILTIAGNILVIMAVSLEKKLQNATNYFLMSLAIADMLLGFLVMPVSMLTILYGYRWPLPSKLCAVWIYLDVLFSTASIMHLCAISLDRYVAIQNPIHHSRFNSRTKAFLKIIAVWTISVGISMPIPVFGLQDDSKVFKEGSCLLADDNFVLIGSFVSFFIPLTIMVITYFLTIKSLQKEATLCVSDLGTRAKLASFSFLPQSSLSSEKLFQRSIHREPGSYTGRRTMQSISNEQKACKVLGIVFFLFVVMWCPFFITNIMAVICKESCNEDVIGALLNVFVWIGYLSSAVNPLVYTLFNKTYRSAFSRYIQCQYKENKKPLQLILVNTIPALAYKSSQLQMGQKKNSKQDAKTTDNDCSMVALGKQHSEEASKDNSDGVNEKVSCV
D(2) dopamine receptor (Homo sapiens), sequence (P14416 whole entry, looked up): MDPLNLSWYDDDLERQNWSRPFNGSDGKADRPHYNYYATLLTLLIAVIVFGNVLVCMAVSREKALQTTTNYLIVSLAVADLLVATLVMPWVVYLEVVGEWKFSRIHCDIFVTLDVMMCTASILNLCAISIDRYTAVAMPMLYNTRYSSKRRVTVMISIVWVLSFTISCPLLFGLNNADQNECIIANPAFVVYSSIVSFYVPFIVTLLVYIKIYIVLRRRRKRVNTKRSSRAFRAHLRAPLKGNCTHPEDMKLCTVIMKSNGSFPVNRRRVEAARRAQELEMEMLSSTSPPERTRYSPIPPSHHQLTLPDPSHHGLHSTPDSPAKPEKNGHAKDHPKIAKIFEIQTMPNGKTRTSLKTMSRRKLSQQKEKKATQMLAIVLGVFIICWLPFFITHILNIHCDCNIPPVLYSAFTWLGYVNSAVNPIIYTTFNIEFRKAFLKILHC
Gonadotropin-releasing hormone receptor (Homo sapiens), sequence (P30968 whole entry, looked up): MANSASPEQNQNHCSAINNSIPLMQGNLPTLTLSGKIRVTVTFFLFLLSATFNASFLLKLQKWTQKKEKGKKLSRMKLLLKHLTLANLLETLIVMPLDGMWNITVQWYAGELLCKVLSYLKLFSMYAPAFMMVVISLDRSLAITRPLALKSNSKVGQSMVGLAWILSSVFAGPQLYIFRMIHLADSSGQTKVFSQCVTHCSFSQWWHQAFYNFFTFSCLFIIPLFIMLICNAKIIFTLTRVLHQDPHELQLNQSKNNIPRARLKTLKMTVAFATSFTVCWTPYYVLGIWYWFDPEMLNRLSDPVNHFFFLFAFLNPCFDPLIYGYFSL
Muscarinic acetylcholine receptor M1 (Homo sapiens), sequence (P11229 whole entry, looked up): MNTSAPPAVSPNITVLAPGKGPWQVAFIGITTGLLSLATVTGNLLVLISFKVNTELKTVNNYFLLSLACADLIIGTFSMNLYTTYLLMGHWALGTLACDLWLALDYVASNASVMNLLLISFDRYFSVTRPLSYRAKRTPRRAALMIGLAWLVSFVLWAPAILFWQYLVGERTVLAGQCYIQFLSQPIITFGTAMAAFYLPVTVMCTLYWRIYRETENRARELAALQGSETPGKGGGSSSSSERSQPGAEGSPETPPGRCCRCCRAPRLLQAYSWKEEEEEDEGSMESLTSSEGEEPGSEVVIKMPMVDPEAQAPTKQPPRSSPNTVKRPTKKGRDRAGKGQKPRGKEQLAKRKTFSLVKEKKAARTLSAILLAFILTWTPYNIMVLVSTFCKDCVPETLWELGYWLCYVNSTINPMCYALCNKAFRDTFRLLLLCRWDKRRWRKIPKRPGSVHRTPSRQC
Beta-2 adrenergic receptor (Homo sapiens), sequence (P07550 whole entry, looked up): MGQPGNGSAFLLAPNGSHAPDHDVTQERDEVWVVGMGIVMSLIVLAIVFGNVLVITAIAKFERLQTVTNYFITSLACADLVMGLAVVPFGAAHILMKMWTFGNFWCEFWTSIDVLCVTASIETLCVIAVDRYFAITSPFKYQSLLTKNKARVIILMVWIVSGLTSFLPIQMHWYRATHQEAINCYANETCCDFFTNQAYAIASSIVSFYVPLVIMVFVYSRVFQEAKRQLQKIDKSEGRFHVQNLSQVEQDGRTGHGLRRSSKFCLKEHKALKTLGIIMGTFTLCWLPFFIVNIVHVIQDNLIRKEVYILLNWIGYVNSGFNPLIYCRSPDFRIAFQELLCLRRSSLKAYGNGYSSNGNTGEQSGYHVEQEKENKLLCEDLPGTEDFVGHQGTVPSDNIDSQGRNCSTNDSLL
KiSS-1 receptor (Homo sapiens), sequence (Q969F8 whole entry, looked up): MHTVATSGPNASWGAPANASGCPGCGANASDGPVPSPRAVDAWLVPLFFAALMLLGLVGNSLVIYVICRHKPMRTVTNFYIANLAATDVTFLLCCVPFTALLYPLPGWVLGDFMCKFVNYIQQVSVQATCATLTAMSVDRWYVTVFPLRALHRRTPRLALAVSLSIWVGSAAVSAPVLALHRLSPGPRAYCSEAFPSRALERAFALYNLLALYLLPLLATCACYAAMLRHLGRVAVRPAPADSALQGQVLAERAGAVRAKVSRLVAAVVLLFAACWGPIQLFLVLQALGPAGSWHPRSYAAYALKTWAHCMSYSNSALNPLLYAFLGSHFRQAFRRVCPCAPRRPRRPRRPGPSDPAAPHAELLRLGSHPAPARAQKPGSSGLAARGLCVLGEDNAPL

For `OC(c1ccc(F)cc1)(c1cncnc1)c1ccccc1Cl` (stereo not given), the Potency entry in [1], in assay [2], in assay [3], in [4], in assay [5] and in [6] was “inactive” throughout. Moreover, the Potency entry in assay [7], in [8], in [9], in assay [10], in assay [11] and in assay [12] was “inactive” in each case. Besides, the Potency entry in assay [13], in assay [14], in assay [15], in assay [16], in assay [17] and in assay [18] was “inactive” each time. Also, in [19], the Potency result is “inactive”.
On to `c1ccc2c(c1)[nH]c1cnccc12`, for which the Potency result in assay [1], in [2], in assay [3], in assay [4], in assay [5] and in assay [6] was “inactive” in each case. Moreover, the Potency result in assay [7], in [8], in [12], in assay [13], in [14] and in assay [15] was “inactive” each time. Moreover, the Potency result in assay [16], in [17], in assay [18] and in assay [19] was “inactive” each time. The Potency in [20] is 36.4 µM (active).
For `COC(=O)/C=C(\C)OP(=O)(OC)OC`, the Potency entry in [1], in assay [2], in assay [3], in [4], in [5] and in [6] was “inactive” throughout. Also, the Potency entry in assay [7], in assay [8], in assay [9], in assay [10], in assay [12] and in [13] was “inactive” each time. Further, the Potency entry in [16] and in [18] was “inactive” throughout. Further, in [17], the Potency was 17.2 µM (active).
With `CO/N=C(/C1=NOCCO1)c1ccccc1Oc1ncnc(Oc2ccccc2Cl)c1F`, the Potency entry in assay [1], in [2], in [3], in [4], in assay [5] and in assay [20] was “inactive” each time. Further, the Potency result in assay [7], in assay [11], in assay [12], in assay [13], in [15] and in assay [16] was “inactive” throughout. Moreover, the Potency result in [19] was “inactive”.
`CCN(CC)c1c([N+](=O)[O-])cc(C(F)(F)F)c(N)c1[N+](=O)[O-]`: the Potency entry in [1], in assay [2], in assay [3], in assay [4], in [5] and in assay [20] was “inactive” in each case. For the same compound, the Potency entry in [7], in assay [8], in assay [9], in [11], in assay [13] and in assay [17] was “inactive” throughout. For the same compound, the Potency result in assay [18] and in assay [19] was “inactive” each time.
`O=c1[nH]c(Cl)c(Cl)cc1Cl`: the Potency entry in assay [1], in assay [2], in assay [3], in [4], in assay [5] and in assay [20] was “inactive” each time. Besides, the Potency result in assay [6], in assay [7], in assay [8], in assay [10], in [11] and in assay [12] was “inactive” in each case. For the same compound, the Potency result in assay [16], in [18] and in [19] was “inactive” each time.
As to `CS(=O)(=O)c1ccc(C(=O)C2C(=O)CCCC2=O)c([N+](=O)[O-])c1`, the Potency entry in assay [1], in assay [2], in assay [3], in [4], in [5] and in assay [20] was “inactive” throughout. Further, the Potency entry in assay [8], in [10], in [11], in assay [16] and in [19] was “inactive” throughout.
As for `CCCCCCCCCC(=O)O[C@H]1CC[C@H]2[C@@H]3CCC4=CC(=O)CC[C@@H]4[C@H]3CC[C@]12C`, the Potency result in [1], in [2], in [3], in assay [4], in assay [5] and in assay [20] was “inactive” each time. The Potency entry in assay [6], in assay [7], in [10], in [11], in assay [12] and in [15] was “inactive” in each case. The Potency entry in assay [16], in [17], in assay [18] and in [19] was “inactive” throughout.
